# “And” between values parts separate entries of the source, which are not always exact repeats. Identical values can stand only once. A number with no mark means an inactive call. Results filed as inconclusive are left out. The source made the active and inactive calls. Unless noted, calls come from the whole dose curve; as a rule, active = well fitted curve in either direction with a large enough effect (not every such curve was filed as active); inconclusive = small, poorly fitted or top-dose-only effect, or another doubt; inactive = flat fitted curve, though single readings scatter.
# What was measured:
# [1] = AP1 Signaling Pathway (AID 357); conditions: ME-180 (cervical carcinoma) AP-1-bla reporter, EGF-induced, beta-lactamase ratio, 5 h;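 note: ME-180 reporter cells stimulated with EGF at its EC50 level; % is set by controls: 0 for no effect and ±100 for the full control effect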
# Summary of the method: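 Beta-lactamase reporter under AP-1 response element, ME-180 background. Stimulus: EC50 EGF. Compound exposure 5 h, 37 °C. Detection: CCF4, 2.5 h RT, 460/530 nm. Values: AC50 from titration.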
# [2] = biological target: Cytochrome P450 1A2 (Homo sapiens) (UniProt P05177); assay: p450-cyp1a2 (AID 410; calls by dose curve; note: potency is the fitted concentration of half-maximal effect;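 for activity change, negative = inhibition: -100% = full effect of reference inhibitor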); conditions: recombinant CYP1A2, luciferin-ME demethylation, luminescence; series mostly up to 57 µM
# Cytochrome P450 1A2 (Homo sapiens), sequence (P05177 whole entry, looked up): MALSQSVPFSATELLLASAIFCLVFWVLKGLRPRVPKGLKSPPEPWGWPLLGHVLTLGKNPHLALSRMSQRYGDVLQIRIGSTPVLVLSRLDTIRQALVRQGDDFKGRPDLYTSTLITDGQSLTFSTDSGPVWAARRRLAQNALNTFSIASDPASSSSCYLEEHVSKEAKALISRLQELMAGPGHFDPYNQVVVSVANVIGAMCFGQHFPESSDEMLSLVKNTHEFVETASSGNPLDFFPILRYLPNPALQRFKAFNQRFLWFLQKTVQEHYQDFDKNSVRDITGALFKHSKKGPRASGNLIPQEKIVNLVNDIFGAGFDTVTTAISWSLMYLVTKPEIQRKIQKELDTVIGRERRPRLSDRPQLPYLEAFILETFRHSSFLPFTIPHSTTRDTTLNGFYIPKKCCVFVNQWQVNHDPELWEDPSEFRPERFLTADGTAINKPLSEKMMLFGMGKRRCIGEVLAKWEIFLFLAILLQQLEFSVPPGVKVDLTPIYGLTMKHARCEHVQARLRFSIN
# Summary of the method: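 Luminescent demethylation readout: Luciferin-ME (100uM, equal to Km) turned over by 20nM CYP1A2 for 60 min at room temperature after NADPH regeneration addition, following 10 min compound preincubation. Normalization used 57 uM furafylline as full inhibition.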
# [3] = biological target: Lysosomal acid glucosylceramidase (Homo sapiens) (UniProt P04062); assay: Glucocerebrosidase-p2 (AID 348; in the data active = potency below about 10 µM; note: potency is the fitted concentration of half-maximal effect); conditions: purified GBA, blue fluorogenic substrate, 40 min
# Lysosomal acid glucosylceramidase (Homo sapiens), sequence (P04062 whole entry, looked up): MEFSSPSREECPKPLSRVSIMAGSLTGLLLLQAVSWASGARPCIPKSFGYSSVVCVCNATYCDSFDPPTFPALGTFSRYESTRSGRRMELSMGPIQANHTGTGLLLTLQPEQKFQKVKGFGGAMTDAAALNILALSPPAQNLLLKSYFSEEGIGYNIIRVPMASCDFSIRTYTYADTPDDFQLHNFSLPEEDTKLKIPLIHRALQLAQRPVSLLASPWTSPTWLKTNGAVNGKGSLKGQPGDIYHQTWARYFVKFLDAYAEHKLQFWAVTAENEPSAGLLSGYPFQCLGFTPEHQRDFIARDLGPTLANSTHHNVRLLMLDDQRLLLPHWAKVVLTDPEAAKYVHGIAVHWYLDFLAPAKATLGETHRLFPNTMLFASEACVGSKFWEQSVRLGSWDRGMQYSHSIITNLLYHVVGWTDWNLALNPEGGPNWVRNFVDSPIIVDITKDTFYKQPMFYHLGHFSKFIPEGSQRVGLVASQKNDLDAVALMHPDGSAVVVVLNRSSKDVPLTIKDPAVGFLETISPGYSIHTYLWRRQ
# Summary of the method: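 Normal human glucocerebrosidase (0.2 nM) with blue fluorogenic substrate (80 uM final) in citrate/phosphate pH 5.9 with 10mM sodium taurocholate, 0.01% tween-20; 40 min RT, NaOH/glycine stop; fluorescence Ex 365/Em 440; AC50 from a titration from 0.6 nM upwards.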
# [4] = NFAT Signaling Pathway (AID 444); conditions: Jurkat NFAT-bla M1, carbachol, beta-lactamase ratio, 5 h; at 38 µM (top of the series) unless noted;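 note: carbachol stimulus at about its EC50 of 1 µM final; % is set by controls: 0 for no effect and ±100 for the full control effect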
# Summary of the method: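 Jurkat cells with NFAT-driven β-lactamase reporter and co-expressed M1 receptor, stimulated with carbachol (final 1 uM, ~EC50), compound titration, 5 h at 37 °C. CCF4 loaded 1 h at RT; 460/530 nm ratio gave %activity and AC50.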
smiles,measurement,setting,value
O=S(=O)(c1cccc2c(I)cccc12)N1CCCNCC1,"activity change, negative = inhibition",[1]; at 38 µM (top of the series),5.61%
same,Potency,[2],10 µM (active)
CCCCN1CCC(n2c(=O)[nH]c3ccccc32)CC1,"activity change, negative = inhibition",[1]; at 38 µM (top of the series),-4.94%
same,Potency,[2],inactive
O=C1NC(O)=NC1(c1ccccc1)c1ccccc1,"activity change, negative = inhibition",[1]; at 38 µM (top of the series),1.51%
same,Potency,[2],inactive
Clc1ccccc1-c1nc(-c2ccncc2)no1,Potency,[3],> 11.4 µM
same,"activity change, negative = inhibition",[1]; at 7.69 µM (top of the series),-0.307%
same,Potency,[2],0.0794 µM (active)
same,"activity change, negative = inhibition",[4],-8.15% [at 7.69 µM]
NO,"activity change, negative = inhibition",[1]; at 38 µM (top of the series),6.61%
same,Potency,[2],inactive
O=C(O)Cc1ccc(-c2ccccc2)cc1,"activity change, negative = inhibition",[1]; at 17.2 µM (top of the series),3.75% and 6.11%
CN1[C@@H](CC(=O)c2ccccc2)CCC[C@H]1C[C@H](O)c1ccccc1,"activity change, negative = inhibition",[1]; at 17.2 µM (top of the series),1.25%
NCCSSCCN,Potency,[3],> 11.4 µM
same,"activity change, negative = inhibition",[1]; at 7.69 µM (top of the series),-2.06%
same,"activity change, negative = inhibition",[1]; at 38 µM (top of the series),-9.31%
same,Potency,[2],inactive
CN1CCc2ccccc2Cc2[nH]c3ccccc3c2CC1,"activity change, negative = inhibition",[1]; at 38 µM (top of the series),8.89%
CN1[C@@H]2CC[C@H]1CC(OC(c1ccccc1)c1ccccc1)C2 (stereo partly drawn),Potency,[3],> 11.4 µM
same,"activity change, negative = inhibition",[1]; at 7.69 µM (top of the series),12.3%
same,Potency,[2],inactive
same,"activity change, negative = inhibition",[4],-83.5% [at 7.69 µM] (active)
COc1ccc(/C=C/C(=O)Nc2ccccc2C(=O)O)cc1OC,"activity change, negative = inhibition",[1]; at 17.2 µM (top of the series),-28.6%
N.N.O=C(O)C1(C(=O)O)CCC1.[Pt],"activity change, negative = inhibition",[1]; at 38 µM (top of the series),-8.77%
CNCC[C@H](Oc1ccc(C(F)(F)F)cc1)c1ccccc1,"activity change, negative = inhibition",[1]; at 17.2 µM (top of the series),21.4%
same,"activity change, negative = inhibition",[1]; at 38 µM (top of the series),29.8% and 23.7%
same,Potency,[2],20 µM (active) and 5.01 µM (active) and 31.6 µM (active)

# Source: PubChem BioAssay (NCATS)
